FBA Mtb inh – Mtb FBA enzyme inhibitors, primary screen, biochemical, fluorescence, strain H37Rv; Fructose-bisphosphate aldolase (Mycobacterium tuberculosis (strain ATCC 25618 / H37Rv)), …; purified M. tuberculosis FBA, fluorescence read-out; inhibition, % at 1 µM; hit rate 2.3% among 360,000; AID 588726, 2011; in the data active = inhibition above about 27%
GDH-TPI counter-1 – GDH-TPI coupling enzyme inhibitors, primary screen, artefact control for M. tuberculosis FBA inhibitor project, biochemical, absorbance, full deck; GDH-TPI coupled enzyme counterscreen, NADH absorbance; inhibition, % at 4.8 µM; hit rate 1.2% among 360,000; AID 588335, 2011; in the data active = inhibition above about 30%
Rv3671c inh – Rv3671c serine protease inhibitors, primary screen, biochemical, fluorescence polarization, M. tuberculosis H37Rv | P9WHR9 | hit rate 0.048% among 320,000 | inhibition, % at 5.96 µM; in the data active = inhibition above about 38%;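 note: extracellular domain of Rv3671c used as enzyme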
RecA intein inh – Mtb RecA intein splicing inhibitors, primary screen, biochemical, fluorescence, HTS | Protein RecA (Mycobacterium tuberculosis (strain ATCC 25618 / H37Rv)), P9WHJ3 | cell-free RecA intein splicing | inhibition, % (no concentration beside the values) | hit rate 0.75% among 290,000; in the data active = inhibition above about 30%
UGM FP inh – M. tuberculosis UGM enzyme inhibitors, primary screen, biochemical, fluorescence polarization, single point | UDP-galactopyranose mutase (Mycobacterium tuberculosis (strain ATCC 25618 / H37Rv)), … | purified UGM, fluorescence polarization probe displacement | inhibition, % at 10 µM | hit rate 0.06% among 320,000; in the data active = inhibition above about 10%, passing the limit was not always enough
Target sequence (P9WIQ1 whole entry, looked up): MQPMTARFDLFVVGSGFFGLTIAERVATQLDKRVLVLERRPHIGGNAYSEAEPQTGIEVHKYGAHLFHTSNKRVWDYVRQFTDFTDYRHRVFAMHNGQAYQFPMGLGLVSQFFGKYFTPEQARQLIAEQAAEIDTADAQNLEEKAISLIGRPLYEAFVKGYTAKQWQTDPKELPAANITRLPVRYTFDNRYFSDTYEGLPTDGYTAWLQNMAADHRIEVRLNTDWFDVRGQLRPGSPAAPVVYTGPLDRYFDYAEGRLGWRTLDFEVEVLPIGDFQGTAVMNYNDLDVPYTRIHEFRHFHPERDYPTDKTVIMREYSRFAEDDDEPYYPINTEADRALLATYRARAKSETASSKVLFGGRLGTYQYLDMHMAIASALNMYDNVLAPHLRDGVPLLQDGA
Mtb betalactam – beta-lactam sensitization of Mtb H37Rv, H37Rv. hit rate 0.27% among 330,000. M. tuberculosis H37Rv growth with meropenem, percent inhibition. inhibition, % at 25 µM;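 note: growth measured after seven days incubation then overnight dye step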
Mtb FBA inh conf – M. tuberculosis aldolase blockers, biochemical, fluorescence, strain H37Rv, confirmation. shares compounds with FBA Mtb inh. purified M. tuberculosis FBA, fluorescence read-out. inhibition, % at 1 µM. hit rate 78% among 5,600; in the data active = inhibition above about 27%
GDH-TPI counter-2 – GDH-TPI coupling enzyme inhibitors, artefact control for M. tuberculosis FBA inhibitor project, biochemical, fluorescence, high throughput. inhibition, % at 1 µM. GDH-TPI coupled enzyme counterscreen. shares compounds with FBA Mtb inh. hit rate 81% among 5,600; in the data active = inhibition above about 10%
GDH-TPI DR – GDH-TPI coupling enzyme inhibitors, dose response, artefact control for M. tuberculosis FBA inhibitor project, biochemical, fluorescence, IC50; GDH-TPI coupled enzyme assay, artifact counterscreen; shares compounds with FBA Mtb inh; IC50, µM; AID 652145, 2013; hit rate 79% among 170
Each line names hits and unclear results; the compound was inactive in the other large screens (follow-up assays come after a bar, where shown). Compounds with a hit are over-represented: about 4% of the library has one in this group of screens. Unless noted, the rule behind the calls is not given here.

COc1ccccc1N(C(=O)c1snc(C(N)=O)c1N)C(C(=O)NCc1ccccc1)c1ccc(O)cc1 (stereo not given)	none (no result: Rv3671c inh, UGM FP inh, Mtb betalactam)
COc1ccc(S(=O)(=O)Nc2cc3c4c(c2)CCC(=O)N4CCC3)cc1C	none
CCOc1ccc(/C=N/NC(=S)NC2CC3CCC2C3)cc1 (stereo not given)	FBA Mtb inh 30.6 | Mtb FBA inh conf inactive | GDH-TPI counter-2 inactive
CN1CCN(C(=O)c2ccc(-n3cccc3)cc2)CC1	none
CCOC(=O)c1nc2cc3n(c(C)c-2c1C)C(C)C(C)=C3C (stereo not given)	FBA Mtb inh 37 | Mtb FBA inh conf 63 | GDH-TPI counter-2 50
COc1ccc(N2CCN(C(=O)COC(=O)[C@@H](NC(=O)OCc3ccccc3)C(C)C)CC2)cc1	none (no result: Rv3671c inh, RecA intein inh, UGM FP inh, Mtb betalactam)
O=C(Nc1cccc(C(=O)O)c1)/C(=C\c1ccc(F)cc1)NC(=O)c1ccco1	none
COC(=O)C1=C(C)NC(=O)NC1c1ccc(N2CCC(c3ccccc3)=N2)cc1 (stereo not given)	FBA Mtb inh 78 | Mtb FBA inh conf 109 | GDH-TPI counter-2 78
COC(=O)N/N=C/c1cc(C)n(-c2ccccc2)c1C	none
O=C(N/N=C/c1cccc2ccccc12)c1cc2ccccc2o1	none (no result: Rv3671c inh, UGM FP inh, Mtb betalactam)
CCn1nnnc1SCC(=O)N(C)C1CCS(=O)(=O)C1 (stereo not given)	none (no result: RecA intein inh)
O=C(Cn1ccc(NC(=O)OCc2ccccc2)nc1=O)NCCCn1ccnc1	none (no result: RecA intein inh)
Cc1cc2nc(-c3ccccc3)cc(=O)n2[nH]1	FBA Mtb inh 47 | Mtb FBA inh conf active | GDH-TPI counter-2 active
Cc1cn([C@H]2C[C@H](O)[C@@H](CCC(=O)NCc3ccccc3)O2)c(=O)[nH]c1=O	none (no result: Rv3671c inh, RecA intein inh, UGM FP inh, Mtb betalactam)
CCc1nnc(NS(=O)(=O)c2ccc(NCc3ccccc3O)cc2)s1	none
CC(=O)c1c(C)[nH]c(C(=O)COc2ccc3ccc(=O)oc3c2)c1C	FBA Mtb inh 50 | Mtb FBA inh conf 92 | GDH-TPI counter-2 51
COc1ccc(-c2cn3cccc(C)c3n2)cc1F	FBA Mtb inh 30.8 | Mtb FBA inh conf inactive | GDH-TPI counter-2 inactive
CCOc1ccc(OCCOCCN2CCOCC2)cc1	none
COCC(C)NC(=O)c1ccccc1OC(C)=O (stereo not given)	FBA Mtb inh 35 | Mtb FBA inh conf 42 | GDH-TPI counter-2 38
O=C1N=C(N2CCCCC2)S/C1=C\c1ccncc1	none
O=C(CSc1nnc(CNC(=O)c2ccco2)o1)Nc1ccccc1C(F)(F)F	none
O=C(NCC(=O)N1CCN(C(c2ccccc2)c2ccccc2)CC1)c1ccccc1Br	none (no result: Rv3671c inh, RecA intein inh, UGM FP inh, Mtb betalactam)
COc1cccc2c(=O)c3c(oc12)CCCC3	FBA Mtb inh 45.0 (no result: Rv3671c inh, RecA intein inh, UGM FP inh, Mtb betalactam) | Mtb FBA inh conf 131.3 | GDH-TPI counter-2 93.5
COc1ccc(-c2nc3nc(C)cc(C)n3n2)cc1	FBA Mtb inh 57 (no result: RecA intein inh) | Mtb FBA inh conf 49 | GDH-TPI counter-2 38
CCOc1ccc(C(C(=O)NCC2CCCO2)N(C(=O)c2snc(C(N)=O)c2N)c2cccc(F)c2)cc1 (stereo not given)	FBA Mtb inh 34.2 | Mtb FBA inh conf 91.0 | GDH-TPI counter-2 72.0
Cc1cc(C)c2c(N)c(C(=O)Nc3c(C)n(C)n(-c4ccccc4)c3=O)sc2n1	none
Nc1ncnc2nc(-c3ccccc3)[nH]c12	FBA Mtb inh 69 (no result: Rv3671c inh, RecA intein inh, UGM FP inh, Mtb betalactam) | Mtb FBA inh conf inactive | GDH-TPI counter-2 inactive
O=S(=O)(NCc1ccccc1)c1ccc(-c2cnc(C3CC3)o2)cc1	FBA Mtb inh 27.2 | Mtb FBA inh conf active | GDH-TPI counter-2 157.7
COCC(C)NC(=O)c1ccc2nc(-c3ccccc3)c(-c3ccccc3)nc2c1 (stereo not given)	FBA Mtb inh 42 | Mtb FBA inh conf 52 | GDH-TPI counter-2 49
COc1cc2sc(-c3ccc(S(C)(=O)=O)cc3)c(C#CCO)c2cc1OC	FBA Mtb inh 54 (no result: RecA intein inh) | Mtb FBA inh conf 112 | GDH-TPI counter-2 87
COc1cc2c(cc1OC)[C@@H](NC(=O)COc1ccccc1)[C@H](OCc1ccccc1)C2	none (no result: Rv3671c inh, RecA intein inh, UGM FP inh, Mtb betalactam)
COc1ccc(CNC(=S)Nc2ccc3nc(N4CCOCC4)cc(C)c3c2)cc1	FBA Mtb inh 31.2 | Mtb FBA inh conf 32.9 | GDH-TPI counter-2 27.7
COc1ccc(CNC(=O)CN2C(=O)NC(c3ccccc3)(c3ccccc3)C2=O)cc1	none (no result: RecA intein inh)
C=CCNc1ncnc2c1[nH]c1ccc(C)cc12	FBA Mtb inh 42 | Mtb FBA inh conf 66 | GDH-TPI counter-2 52
O=C(CN(Cc1ccc(Cl)cc1)C(=O)CNS(=O)(=O)c1ccccc1)NCC1CCCO1 (stereo not given)	none
COCc1cc(=O)n2[nH]cc(-c3ccsc3)c2n1	FBA Mtb inh 55 | Mtb FBA inh conf 94 | GDH-TPI counter-2 84
CCOc1ccc(CN2CCNC(=O)C2CC(=O)NCCc2nc(C)c3c(n2)CCC3)cc1 (stereo not given)	FBA Mtb inh 28 (no result: Rv3671c inh, UGM FP inh, Mtb betalactam) | Mtb FBA inh conf active | GDH-TPI counter-2 154
Cc1noc(C)c1S(=O)(=O)N1CCCN(C(=O)/C=C/c2ccccc2F)CC1	none (no result: RecA intein inh)
COc1ccccc1CNC(=O)COC(=O)c1cnccn1	none
COc1ccc(C(=O)N2CCN(c3nc4cc(C)cc(C)c4cc3C#N)CC2)cc1	none (no result: Rv3671c inh, RecA intein inh, UGM FP inh, Mtb betalactam)
O=C(O)/C=C\c1cn(-c2ccccc2)nc1-c1cc2ccccc2o1	FBA Mtb inh 76.5 | Mtb FBA inh conf 124.0 | GDH-TPI counter-2 101.0
CC(C)(C)OC(=O)NN1CC(=O)N2[C@@H](Cc3c([nH]c4ccccc34)C2(C)C)C1=O	none
COCCn1nc2cc(C(=O)NCC34CC5CC(CC(C5)C3)C4)ccc2c1OC	FBA Mtb inh 43 | Mtb FBA inh conf active | GDH-TPI counter-2 active
Cc1ccn2c(c1)nc(=O)c1cc(S(=O)(=O)N3CCCCC3)ccc12	FBA Mtb inh 54.1 | Mtb FBA inh conf 44.9 | GDH-TPI counter-2 39.2
O=C(NCc1cccs1)c1cc2c(s1)CS(=O)(=O)C2	none
Cc1ccc(C(=O)NC(Cc2cccc(F)c2)C(=O)O)cc1 (stereo not given)	none (no result: Rv3671c inh, RecA intein inh, UGM FP inh, Mtb betalactam)
N#Cc1ccc(COC(=O)CC(NC(N)=O)c2ccc(Cl)cc2)cc1 (stereo not given)	none
O=C(NCCCN1CCOCC1)c1cc2c(=O)[nH]c3ccccc3c2s1	FBA Mtb inh 88.4 | Mtb FBA inh conf 35.9 | GDH-TPI counter-2 24.0
